The record followed here is PubChem BioAssay (NCI).

Compounds without any hit were thinned out: in the full panel of roughly 79,000, 15% have a hit. Unmarked numbers belong to inactive results. Active and inactive are the calls of the source. No stated cut-off is given here; in the data, active means growth inhibition above about 70%; inactive means the rest.

A short description of assay [1]: NCI Yeast Anticancer Drug Screen. Data for the rad50 strain (AID 155).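 Further: 0% = growth of vehicle-only cultures of the same strain.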 The conditions noted are these: S. cerevisiae rad50 strain growth inhibition, stronger effect = higher value. In short, it runs like this:
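Growth of the mutant yeast was measured after compound exposure and referenced to vehicle-treated cultures.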

The nature of assay [2]: NCI Yeast Anticancer Drug Screen. Data for the mec2-1 strain (AID 157). The conditions noted are these: S. cerevisiae mec2-1 strain, stronger effect = higher value. In short, it runs like this: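 Growth inhibition is read against vehicle-treated controls after compound exposure of the mec2-1 yeast strain, which is defective in DNA damage repair or cell cycle control.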
Assay [3] is described as follows: NCI Yeast Anticancer Drug Screen. Data for the sgs1 mgt1 strain (AID 161).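 Further: 0% = growth of cultures given vehicle only.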 As to conditions: S. cerevisiae sgs1 mgt1 strain, stronger effect = higher value. In short, it runs like this: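 Compounds are added to genetically altered yeast, and growth is compared with cultures given vehicle alone to give percent inhibition.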
Assay [4] in a line: NCI Yeast Anticancer Drug Screen. Data for the cln2 rad14 strain (AID 165).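 Further: 0% = growth equal to vehicle treated cultures.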 As to conditions: S. cerevisiae cln2 rad14 strain, stronger effect = higher value. In short, it runs like this: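 Growth inhibition, relative to vehicle-treated controls, is the read-out. The test organism is a yeast strain with defined genetic alterations, cln2 rad14.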
Assay [5] can be described thus: NCI Yeast Anticancer Drug Screen. Data for the bub3 strain (AID 167). The conditions noted are these: S. cerevisiae bub3 mutant strain, stronger effect = higher value. In short, it runs like this:
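Whole-cell yeast assay. The mutant strain was incubated with compounds, and growth inhibition was determined by comparison with vehicle-treated cells.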

Assay [6] can be described thus: NCI Yeast Anticancer Drug Screen. Data for the mlh1 rad18 strain (AID 175). The conditions noted are these: S. cerevisiae mlh1 rad18 strain growth inhibition, stronger effect = higher value. In short, it runs like this:
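Cells of a genetically altered yeast strain, deficient in DNA damage repair, were treated with compound. Their growth was then compared with that of vehicle-treated cultures to give inhibition.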

The mark [7] stands for this setting: at 5.0 µM (retest, dose inferred, filed as 0.5).
Where [8] appears, read: at 50.0 µM (retest, dose inferred, filed as 5.0).

Take `C#Cc1cccc(N=Cc2cc(Cl)cc(Cl)c2O)c1`: the growth inhibition in assay [1] (setting [7]) was 13%; in assay [1] (setting [8]), 90% (active); in assay [1] (at 50.0 µM) it was 94.6% (active); in assay [2] (setting [7]), 8%; in assay [2] (setting [8]) it was 90% (active); in assay [2] (at 50.0 µM), 94.3% (active). The growth inhibition in assay [3] (setting [7]) was 20%; in assay [3] (setting [8]), 97% (active); in assay [3] (at 50.0 µM), 97.8% (active); in assay [4] (setting [7]), -1%; in assay [4] (setting [8]), 91% (active); in assay [4] (at 50.0 µM) it was 62.4%. Further, the growth inhibition in assay [5] (setting [7]) is -1%; in assay [5] (setting [8]) it was 80% (active); in assay [5] (at 50.0 µM), 89.9% (active); in assay [6] (setting [7]), 20%; in assay [6] (setting [8]) it was 98% (active); in assay [6] (at 50.0 µM) it was 97.2% (active).

For the compound `C[C@@H]1CN(CC2COc3ccccc3O2)[C@@H](C)CN1CC1COc2ccccc2O1` (some centres not stated), the growth inhibition was 63% in assay [1] (setting [7]); 80% (active) in assay [1] (setting [8]); 86.8% (active) in assay [1] (at 50.0 µM); 74% (active) in assay [2] (setting [7]); 86% (active) in assay [2] (setting [8]); 84.3% (active) in assay [2] (at 50.0 µM). Moreover, the growth inhibition is 84% (active) in assay [3] (setting [7]); 98% (active) in assay [3] (setting [8]); 97.4% (active) in assay [3] (at 50.0 µM); 52% in assay [4] (setting [7]); 65% in assay [4] (setting [8]); 92.8% (active) in assay [4] (at 50.0 µM). The growth inhibition was 52% in assay [5] (setting [7]); 77% (active) in assay [5] (setting [8]); 84.7% (active) in assay [5] (at 50.0 µM); 82% (active) in assay [6] (setting [7]); 94% (active) in assay [6] (setting [8]); 94.5% (active) in assay [6] (at 50.0 µM).

In the case of `N#CC(/C=C/c1ccccc1)(NO)Nc1cccc(Cl)c1` (configuration not stated), the growth inhibition in assay [1] (setting [7]) is 6%; in assay [1] (setting [8]) it was 98% (active); in assay [1] (at 50.0 µM), 99.2% (active); in assay [2] (setting [7]), 32%; in assay [2] (setting [8]), 99% (active); in assay [2] (at 50.0 µM), 99.6% (active). Moreover, the growth inhibition in assay [3] (setting [7]) is 39%; in assay [3] (setting [8]) it was 99% (active); in assay [3] (at 50.0 µM), 99.1% (active); in assay [4] (setting [7]), 10%; in assay [4] (setting [8]) it was 99% (active); in assay [4] (at 50.0 µM), 98.8% (active). Moreover, the growth inhibition was 29% in assay [5] (setting [7]); 99% (active) in assay [5] (setting [8]); 99.5% (active) in assay [5] (at 50.0 µM); 23% in assay [6] (setting [7]); 99% (active) in assay [6] (setting [8]); 99.5% (active) in assay [6] (at 50.0 µM).

For the compound `O=[N+]([O-])c1ccc2c(c1)/C(=N\O)c1cc(Br)ccc1-2`, the growth inhibition in assay [1] (setting [7]) is 14%; in assay [1] (setting [8]), 39%; in assay [1] (at 50.0 µM) it was 91.4% (active); in assay [2] (setting [7]), 5%; in assay [2] (setting [8]), 24%; in assay [2] (at 50.0 µM), 71% (active). Also, the growth inhibition in assay [3] (setting [7]) is 13%; in assay [3] (setting [8]), 33%; in assay [3] (at 50.0 µM) it was 67.2%; in assay [4] (setting [7]), -2%; in assay [4] (setting [8]), 14%; in assay [4] (at 50.0 µM), 35.4%. In addition, the growth inhibition in assay [5] (setting [7]) was -5%; in assay [5] (setting [8]), 3%; in assay [5] (at 50.0 µM), 13.7%; in assay [6] (setting [7]), 10%; in assay [6] (setting [8]), 29%; in assay [6] (at 50.0 µM), 96.8% (active).

As to `N#CC(C#N)C(c1ccccc1)c1ccccc1`, the growth inhibition in assay [1] (setting [7]) is -4%; in assay [1] (setting [8]) it was 5%; in assay [1] (at 50.0 µM), 13.1%; in assay [2] (setting [7]), 6%; in assay [2] (setting [8]) it was 20%; in assay [2] (at 50.0 µM), 17.9%. The growth inhibition in assay [3] (setting [7]) was 1%; in assay [3] (setting [8]), -41%; in assay [3] (at 50.0 µM), 11%; in assay [4] (setting [7]), -3%; in assay [4] (setting [8]), -10%; in assay [4] (at 50.0 µM), -1.1%. Moreover, the growth inhibition is 0% in assay [5] (setting [7]); 0% in assay [5] (setting [8]); 1.75% in assay [5] (at 50.0 µM); -1% in assay [6] (setting [7]); 2% in assay [6] (setting [8]); 10.5% in assay [6] (at 50.0 µM).

With `Nc1ccc(Oc2ccccc2)cc1`, the growth inhibition in assay [1] (setting [7]) was 2%; in assay [1] (setting [8]) it was 38%; in assay [1] (at 50.0 µM) it was 67.5%; in assay [2] (setting [7]) it was -3%; in assay [2] (setting [8]), 7%; in assay [2] (at 50.0 µM), 33.9%. In addition, the growth inhibition in assay [3] (setting [7]) was -9%; in assay [3] (setting [8]) it was 37%; in assay [3] (at 50.0 µM) it was 75.6% (active); in assay [4] (setting [7]), -1%; in assay [4] (setting [8]), 1%; in assay [4] (at 50.0 µM), 1.2%. In addition, the growth inhibition in assay [5] (setting [7]) was 0%; in assay [5] (setting [8]), -18%; in assay [5] (at 50.0 µM), 25.4%; in assay [6] (setting [7]), -3%; in assay [6] (setting [8]), 28%; in assay [6] (at 50.0 µM), 54.8%.

Turning to `NNc1c(F)c(F)c(-c2c(F)c(F)c(NN)c(F)c2F)c(F)c1F`, the growth inhibition in assay [1] (setting [7]) is 42%; in assay [1] (setting [8]), 71% (active); in assay [1] (at 50.0 µM) it was 87.6% (active); in assay [2] (setting [7]) it was 38%; in assay [2] (setting [8]), 68%; in assay [2] (at 50.0 µM), 89.2% (active). The growth inhibition is 23% in assay [3] (setting [7]); 98% (active) in assay [3] (setting [8]); 91.5% (active) in assay [3] (at 50.0 µM); 48% in assay [4] (setting [7]); 99% (active) in assay [4] (setting [8]); 89.8% (active) in assay [4] (at 50.0 µM). The growth inhibition was 43% in assay [5] (setting [7]); 98% (active) in assay [5] (setting [8]); 90.1% (active) in assay [5] (at 50.0 µM); 39% in assay [6] (setting [7]); 59% in assay [6] (setting [8]); 86.8% (active) in assay [6] (at 50.0 µM).

Regarding `CCOC(=O)CC1(C)C(=O)CCCC1=O`, the growth inhibition is 3% in assay [1] (setting [7]); -2% in assay [1] (setting [8]); -3.7% in assay [1] (at 50.0 µM); -2% in assay [2] (setting [7]); -2% in assay [2] (setting [8]); 2% in assay [2] (at 50.0 µM). The growth inhibition in assay [3] (setting [7]) was 0%; in assay [3] (setting [8]) it was 0%; in assay [3] (at 50.0 µM), 3.65%; in assay [4] (setting [7]), 0%; in assay [4] (setting [8]), -2%; in assay [4] (at 50.0 µM), -27.5%. For the same compound, the growth inhibition is -5% in assay [5] (setting [7]); -2% in assay [5] (setting [8]); -6.7% in assay [5] (at 50.0 µM); -3% in assay [6] (setting [7]); -156% in assay [6] (setting [8]); -1% in assay [6] (at 50.0 µM).

Consider `C[n+]1c(-c2ccc(/C=N\Nc3nnc(S)n3/N=C/c3ccc(-c4cn5ccccc5[n+]4C)cc3)cc2)cn2ccccc21`, for which the growth inhibition in assay [1] (setting [7]) is 7%; in assay [1] (setting [8]), 98% (active); in assay [1] (at 50.0 µM), 94.5% (active); in assay [2] (setting [7]), -16%; in assay [2] (setting [8]) it was 96% (active); in assay [2] (at 50.0 µM) it was 92.9% (active). Besides, the growth inhibition is 3% in assay [3] (setting [7]); 97% (active) in assay [3] (setting [8]); 95.8% (active) in assay [3] (at 50.0 µM); 4% in assay [4] (setting [7]); 94% (active) in assay [4] (setting [8]); 92.1% (active) in assay [4] (at 50.0 µM). Besides, the growth inhibition in assay [5] (setting [7]) is 29%; in assay [5] (setting [8]), 98% (active); in assay [5] (at 50.0 µM), 93% (active); in assay [6] (setting [7]), 10%; in assay [6] (setting [8]), 97% (active); in assay [6] (at 50.0 µM), 96.8% (active).
